Screening data from PubChem BioAssay.
TbREL1 inh – TbREL1 inhibition, primary screen; P86926; TbREL1 RNA ligation, FRET fluorescence; inhibition, % at 9.66 µM; 89,000 compounds, 0.49% hits; AID 1117264;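 active = inhibition above the mean inhibition across all screened compounds plus 3 SD, cut at about 11% in these data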;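 also: 0% = plate median of test wells and 100% = NSC42067 control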
Target sequence (P86926 whole entry, looked up): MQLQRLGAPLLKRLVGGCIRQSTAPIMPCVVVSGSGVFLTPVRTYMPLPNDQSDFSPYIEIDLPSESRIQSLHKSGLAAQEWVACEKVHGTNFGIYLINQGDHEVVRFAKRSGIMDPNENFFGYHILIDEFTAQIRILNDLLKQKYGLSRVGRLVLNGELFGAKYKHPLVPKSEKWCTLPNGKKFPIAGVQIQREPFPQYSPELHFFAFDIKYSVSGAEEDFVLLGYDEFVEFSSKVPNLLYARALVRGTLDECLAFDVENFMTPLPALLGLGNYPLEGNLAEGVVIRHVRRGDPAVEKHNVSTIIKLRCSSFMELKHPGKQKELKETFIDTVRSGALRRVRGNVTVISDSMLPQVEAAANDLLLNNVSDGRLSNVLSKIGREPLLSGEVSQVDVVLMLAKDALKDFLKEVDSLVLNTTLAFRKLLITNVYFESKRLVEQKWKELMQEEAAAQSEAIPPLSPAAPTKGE
Starred values were filed as active, the others as inactive. Shown is part of a subset that was picked to be rich in hits.

SMILES	TbREL1 inh
COc1ccc2c(c1)CCCN2C(=O)C1CCCN(S(=O)(=O)c2ccc(C(C)(C)C)cc2)C1 (centres undefined)	-3.9
O=C(NCc1ccco1)C1CCCN(S(=O)(=O)c2ccc(F)cc2)C1 (centres undefined)	1.6
O=C(COC(=O)C1CCC1)Nc1ccc(OC(F)F)cc1	2.4
CN(C)c1ncc(C2=C(Cl)C(=O)C(N3CCCC3)=C(Cl)C2=O)s1	68.9*
O=C(O)c1ccc([N+](=O)[O-])cc1	2.4
CC1(c2nnnn2-c2ccc3ccccc3c2)CSCC(=O)N1C1CC1 (centres undefined)	0.0
Cc1ccc(C)c(NC(=O)c2ccc(CS(=O)(=O)Cc3ccccc3C)o2)c1	2.2
O=C(O)c1cc(N2N=C(C(F)(F)F)/C(=C/C=C/c3ccco3)C2=O)ccc1Cl	97.6*
COCC(=O)N(Cc1ccccc1)c1ccccc1C(=O)Nc1cc(OC)ccc1OC	-0.4
O=S(=O)(c1cccc2cccnc12)N1CCC(c2cn3ccccc3n2)CC1	3.6
O=C(C1CCN(c2ncnc3c2sc2cccc(F)c23)CC1)N1CCN(Cc2ccccc2)CC1	-1.5
Cc1ccc(C)c(OCCCNCc2ccccc2)c1	10.5
NCCC(=O)Nc1ccc(Cl)cc1C(=O)c1ccc[nH]1	2.3
C#CCOCCOCCOCCNc1nc(N2CCOCC2)nc(N2CCN(C(=O)CCCCCCCCCCNC(=O)[C@@H]([C@H](C)CC)n3cc(CCCCCN)nn3)CC2)n1	13.5*
Cc1ccc(C(=O)NCCn2c(N)c(C#N)c3nc4ccccc4nc32)cc1	-1.6
CCCC1CCC2(CC1)CCC2OC(=O)Nc1ccc(C)cc1 (centres undefined)	-0.9
COc1ccc(-c2c[n+](CC(=O)OC3CC(C)CCC3C(C)C)c3n2CCC3)cc1 (centres undefined)	14.9*
CC(C)(C)CC(=O)Nc1nnc(SCC(=O)NC2CCCC2)s1	1.5
Cc1ccccc1N1CCN(S(=O)(=O)c2ccc3c(c2)oc(=O)n3C)CC1	-0.6
O=C1CCC[C@H]2[C@@H](Cc3ccccc3)[C@@H](O)CC[C@]23CCCN13	-2.5
CCn1c(Cc2cccs2)nnc1SCC(=O)Nc1ccccc1-c1ccccc1	0.6
COC(=O)C1=C(C)N(c2ccccc2)C(=S)NC1c1ccccc1C(F)(F)F (centres undefined)	-5.0
C#CCOCCOCCOCCNc1nc(N2CCOCC2)nc(N2CCN(C(=O)CCCCCCCCCCNC(=O)[C@@H](CCC(=O)O)n3cc(CCCCCN)nn3)CC2)n1	1.6
O=C(CSc1nnc(Cn2c(=O)sc3ccccc32)n1-c1ccccc1)N1CCCC1	1.2
Cc1ccc(-n2c(SCc3nc4ccccc4[nH]3)nnc2-c2ccccn2)cc1	-0.1
SMILES	TbREL1 inh
COc1cccc(N2CCN(CC(=O)N(C)Cc3ccccc3Cl)CC2)c1	-3.0
N#Cc1c(Cl)c(Cl)c2nnc(-c3ccc(Br)cc3)n2c1Cl	16.1*
Cn1c(SCc2ccc(C(C)(C)C)cc2)nnc1-c1ccco1	0.5
C=CC[C@@H](Cc1ccc(F)cc1)C(=O)OC[C@@H]1CCCN1C(=O)[C@H](CC=C)CC(=O)N[C@H](CO)Cc1ccccc1	22.6*
Cn1cc(C(=O)N/N=C/C(Br)=C\c2ccccc2)ccc1=O	-3.3
O=C(c1ccccc1-c1nc(-c2ccc(F)cc2)no1)N1CCCC1	-0.8
CC(C)CCN1C(=O)COc2ccccc2C1c1nnnn1-c1ccc2c(c1)OCCO2 (centres undefined)	1.6
COc1ccc(C(=O)O)cc1S(=O)(=O)N(C)CCc1ccccn1	-0.6
O=C(CN1C(=O)NC(CCc2ccccc2)C1=O)Nc1ccccc1C(F)(F)F (centres undefined)	1.1
Cc1nc2ccc(NS(=O)(=O)c3ccc(F)cc3F)cc2s1	2.2
CCCCCCCN1C=CC(=O)CC1	-4.5
OC(CNC1Cc2ccccc2C1)COc1ccc(F)cc1 (centres undefined)	4.4
O=C(COCc1ccccc1)NC1CCCCN(Cc2ccc(Cl)cc2)C1=O (centres undefined)	0.2
Cc1ccc(OCC(O)Cn2c(=N)n(CCN3CCCCC3)c3ccccc32)cc1 (centres undefined)	8.8
CN(CCC#N)C(=O)COC(=O)c1c2c(nc3ccccc13)/C(=C/c1ccco1)CC2	20.8*
O=C(NCCCc1ccccc1)[C@H](CO)NC1(C(=O)NCCc2c[nH]c3ccccc23)CCCCC1	-2.5
Cc1occc1C(=O)N/N=C/C(Br)=C/c1ccccc1	11.0*
COC(=O)C[C@@H]1CC[C@@H]2[C@@H](COc3ccc(NC(=O)Nc4ccc(F)cc4)cc3C(=O)N2C)O1	-2.3
C/C=C(/C)C(=O)Nc1cccc(C2=NOC3(C2)C[C@H](C(N)=O)N(C(=O)c2ccccc2)C3)c1 (some centres undefined)	-2.2
CCCC[C@H]1C2CC(OC(=O)Nc3ccccc3C(F)(F)F)C(C2)[C@H]2CCCCN21 (some centres undefined)	-0.2
CCOc1ccc(NC(=O)CSC2=NN3CCCC(=O)N=C3S2)cc1	-2.9
O=C(CCNc1ccc(Cl)cc1)c1cccs1	-3.5
CCCC(NCC(O)COc1ccc(-c2ccccc2)cc1)c1ccccc1 (centres undefined)	0.7
CCOC(=O)C(C)n1cnc2c(oc3ccccc32)c1=O (centres undefined)	16.5*
Oc1cccc(C=NCc2ccccc2)c1O	11.7*
SMILES	TbREL1 inh
O=S(=O)(c1ccc(F)cc1)N1CCC(N2CCCCCC2)CC1	1.1
COc1ccc(Cn2c(C)nc3c(c(=O)c4ccccc4n3C)c2=O)cc1	3.2
COc1ccc(Cn2c(C)nc3c(c2=O)c2nc4ccccc4nc2n3Cc2ccco2)cc1	11.1*
Cc1sc2nc(SCC(=O)c3ccc(O)c(O)c3)n(C)c(=O)c2c1C	3.6
C[C@@H]1[C@@H](c2ccccc2)OC(O)([C@H](Cc2ccccc2)NC(=O)OC(C)(C)C)CN1C (some centres undefined)	-3.2
CCCCCCn1c(-c2ccc(Cl)cc2Cl)csc1=Nc1ccccc1	0.0
COc1ccccc1N1CCN(N=Cc2ccccc2Br)CC1	-4.1
COC(=O)[C@]12C[C@H](CC(=O)N3CCN(C(=O)C4CC4)CC3)C(=O)N(CCC3=CCCCC3)C1=C[C@H](C1CCCC1)O[C@@H]2C	-2.3
C=CCN1C(=O)[C@@H](CC(=O)NCc2ccc(C)o2)[C@]2(C(=O)OC)CCCCC=C12	-1.6
Nc1cccc(Nc2ccccc2)c1	-2.5
COc1ccc(C[C@H]2CN3C(=NC[C@@H]3Cc3ccc(O)cc3)N2CCNC(=O)c2ccc(C)c(Br)c2)cc1	9.4
C#CCOCCOCCOCCNc1nc(N2CCN(C(=O)CCCCCCCCCCNC(=O)[C@H](CCCCN)n3cc(CCO)nn3)CC2)nc(N2CCN(C(=O)CCCCCCCCCCNC(=O)[C@H](CCCCN)n3cc(CCCC(=O)O)nn3)CC2)n1	11.9*
O=C(NCC(c1ccccc1)c1ccccc1)[C@H](Cc1ccccc1)NC1(C(=O)NC2CCCCC2)CCC1	-3.4
CCN(Cc1ccccc1)C(=O)C1CCCN(c2ncccn2)C1 (centres undefined)	-0.7
O=C(NCCc1nc2ccccc2n1CCOc1ccc2cccnc2c1)C1CCCCC1	-2.6
O=c1c(-c2ccco2)[n+]([O-])c2ccccc2n1OCc1ccccc1	1.0
O=C(NCCCc1ccccc1)[C@H](Cc1ccccc1)NC1(C(=O)NCCc2c[nH]c3ccccc23)CCOCC1	-4.6
CC(C)CCOc1ccc(-c2c(=O)n(OCc3ccc([N+](=O)[O-])cc3)c3ccccc3[n+]2[O-])cc1	-1.5
COc1ccc(Br)cc1CNc1ccc(O)cc1	23.8*
O=C(Nc1ccc2ccccc2c1)C1CC2CCC1C2 (centres undefined)	1.3
COc1ccc(Nc2nc(NCc3ccco3)nc(N)c2[N+](=O)[O-])cc1	-0.5
